Reference: PubChem BioAssay (Tox21)
Records with an inconclusive call do not appear. Activity calls are given as the source filed them. Calls follow the shape of the dose curve; as a rule, active = well fitted curve in the direction sought with a large enough effect in the repeat runs; inconclusive = weak or mixed curves; inactive = no such curve, though single readings can be large; an effect the other way counts as inactive or inconclusive.

Columns and labels:
[1] = A CellTox Green Cytotoxicity Assay to monitor cytotoxicity in HEK293 cells - 40 hour (AID 1224871); also: nearly all actives have a fitted effect of over 45% in size
In short: (§1)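 Cytotoxicity was tracked continuously in HEK293 cells by a DNA-binding dye excluded from viable cells. Compounds were transferred in DMSO 5 h after seeding; fluorescence was recorded at intervals up to 40 h.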

[2] = qHTS RealTime-Glo MT Cell Viability Assay in HEK293 cells - 16 hour (AID 1224872); also: top concentration of the series differs between compounds; nearly all actives have a fitted effect of over 50% in size
In short: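 Nonlytic real-time viability readout: viable cells convert prosubstrate to NanoLuc substrate, giving luminescence proportional to live cell number. HEK293, 600 cells/well, compound added after 5 h, continuous culture at 37 C.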

[3] = qHTS RealTime-Glo MT Cell Viability Assay in HepG2 cells - 8 hour (AID 1224873); also: nearly all actives have a fitted effect of over 55% in size
In short: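 HepG2 cells (600/well) mixed with RealTime-Glo MT reagent, settled 5 h at 37 C/5% CO2 before compound addition. Nonlytic NanoLuc luminescence from viable-cell prosubstrate reduction read repeatedly during 40 h treatment at 37 C.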

[4] = qHTS RealTime-Glo MT Cell Viability Assay in HEK293 cells - 40 hour (AID 1224874); conditions: RealTime-Glo luminescence; max response: hits give low values; also: nearly all actives have a fitted effect of over 50% in size
In short: (§2)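 Nonlytic bioluminescent viability monitoring. HEK293 at 600 cells/well with reagent; 5 h settle; compound transfer by pintool; plates held at 37 C and read at set time points.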

[5] = A CellTox Green Cytotoxicity Assay to monitor cytotoxicity in HEK293 cells - 24 hour (AID 1224875); also: series mostly up to about 77 µM; nearly all actives have a fitted effect of over 45% in size
In short: as §1

[6] = A CellTox Green Cytotoxicity Assay to monitor cytotoxicity in HepG2 cells - 16 hour (AID 1224876); also: nearly all actives have a fitted effect of over 45% in size
In short: (§3)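 Real-time, homogeneous cytotoxicity readout: dead-cell DNA staining by CellTox Green in HepG2 monolayers, fluorescence measured at timed intervals up to 40 h of continuous compound exposure.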

[7] = qHTS RealTime-Glo MT Cell Viability Assay in HepG2 cells - 32 hour (AID 1224877); also: nearly all actives have a fitted effect of over 55% in size
In short: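 Luminescence read-out: viable HepG2 cells reduce a prosubstrate to a NanoLuc substrate, giving a signal proportional to live cell number. Reads taken at 0, 8, 16, 24, 32 and 40 h of compound exposure at 37 C.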

[8] = A CellTox Green Cytotoxicity Assay to monitor cytotoxicity in HepG2 cells - 24 hour (AID 1224878); also: nearly all actives have a fitted effect of over 45% in size
In short: as §3

[9] = A CellTox Green Cytotoxicity Assay to monitor cytotoxicity in HepG2 cells - 40 hour (AID 1224879); also: nearly all actives have a fitted effect of over 40% in size
In short: as §3

[10] = qHTS RealTime-Glo MT Cell Viability Assay in HEK293 cells - 0 hour (AID 1224880); also: nearly all actives have a fitted effect of over 45% in size; also: potency is read from the fitted curve at half-maximal effect
In short: as §2
% is scaled to controls: 0 for no effect and ±100 for the full control effect.

COC(C)(C)OC
inactive: Potency [1] | Potency [2] | Potency [3] | max response [4] 15.9% | Potency [5] | Potency [6] | Potency [7] | Potency [8] | Potency [9] | Potency [10]

O=C(O)CCS
inactive: Potency [1] | Potency [2] | Potency [3] | max response [4] 7.66% | Potency [5] | Potency [6] | Potency [7] | Potency [8] | Potency [9] | Potency [10]

O=S(=O)(Cl)c1c(Cl)cccc1Cl
inactive: Potency [1] | Potency [2] | Potency [3] | max response [4] -11.9% | Potency [5] | Potency [6] | Potency [7] | Potency [8] | Potency [9] | Potency [10]

O=C(O)c1ccc(O)cc1O
inactive: Potency [1] | Potency [2] | Potency [3] | max response [4] -2.47% | Potency [5] | Potency [6] | Potency [7] | Potency [8] | Potency [9] | Potency [10]

COc1ccc(C(=O)NCc2ccc(OCCN(C)C)cc2)cc1OC
inactive: Potency [1] | Potency [2] | Potency [3] | max response [4] 2.93% | Potency [5] | Potency [6] | Potency [7] | Potency [8] | Potency [9] | Potency [10]

CCOC(=O)Oc1ccc(CCNC(=O)[C@H](CCSC)NC(C)=O)cc1OC(=O)OCC
inactive: Potency [1] | Potency [2] | Potency [3] | max response [4] 14.4% | Potency [5] | Potency [6] | Potency [7] | Potency [8] | Potency [9] | Potency [10]

CCN(Cc1cccc(S(=O)(=O)O)c1)c1ccc(C(=C2C=CC(=[N+](CC)Cc3cccc(S(=O)(=O)O)c3)C=C2)c2ccc(O)cc2S(=O)(=O)[O-])cc1
inactive: Potency [1] | Potency [2] | Potency [3] | max response [4] 8.88% | Potency [5] | Potency [6] | Potency [7] | Potency [8] | Potency [9] | Potency [10]

CCCCCCC(O)CCOC(C)=O (stereo not given)
inactive: Potency [1] | Potency [2] | Potency [3] | max response [4] 0.328% | Potency [5] | Potency [6] | Potency [7] | Potency [8] | Potency [9] | Potency [10]

CC(O)Cn1cnc2c1c(=O)n(C)c(=O)n2C (stereo not given)
inactive: Potency [1] | Potency [2] | Potency [3] | max response [4] 5.1% | Potency [5] | Potency [6] | Potency [7] | Potency [8] | Potency [9] | Potency [10]

COc1ccc(C2C(=O)c3ccccc3C2=O)cc1
inactive: Potency [1] | Potency [2] | Potency [3] | max response [4] 4.61% | Potency [5] | Potency [6] | Potency [7] | Potency [8] | Potency [9] | Potency [10]

CC(C)N(C)C
inactive: Potency [1] | Potency [2] | Potency [3] | max response [4] 0.0453% | Potency [5] | Potency [6] | Potency [7] | Potency [8] | Potency [9] | Potency [10]

CCNc1nc(N)nc(Cl)n1
inactive: Potency [1] | Potency [2] | Potency [3] | max response [4] 9.34% | Potency [5] | Potency [6] | Potency [7] | Potency [8] | Potency [9] | Potency [10]

CC(=O)C(=O)CC(C)C
inactive: Potency [1] | Potency [2] | Potency [3] | max response [4] 9.63% | Potency [5] | Potency [6] | Potency [7] | Potency [8] | Potency [9] | Potency [10]

CCCCCCCC/C=C/C(=O)O
inactive: Potency [1] | Potency [2] | Potency [3] | max response [4] 8.87% | Potency [5] | Potency [6] | Potency [7] | Potency [8] | Potency [9] | Potency [10]

O=C(O)CN1C(=O)c2cccc3cccc(c23)C1=O
inactive: Potency [1] | Potency [2] | Potency [3] | max response [4] 9% | Potency [5] | Potency [6] | Potency [7] | Potency [8] | Potency [9] | Potency [10]

CCCCCC
inactive: Potency [1] | Potency [2] | Potency [3] | max response [4] 0.47% | Potency [5] | Potency [6] | Potency [7] | Potency [8] | Potency [9] | Potency [10]

C=CC(=O)O
inactive: Potency [1] | Potency [2] | Potency [3] | max response [4] -0.787% | Potency [5] | Potency [6] | Potency [7] | Potency [8] | Potency [9] | Potency [10]

CC(=O)NCCO
inactive: Potency [1] | Potency [2] | Potency [3] | max response [4] 8.1% | Potency [5] | Potency [6] | Potency [7] | Potency [8] | Potency [9] | Potency [10]

O=C(NC(Cc1cc(=O)[nH]c2ccccc12)C(=O)O)c1ccc(Cl)cc1 (stereo not given)
inactive: Potency [1] | Potency [2] | Potency [3] | max response [4] 3.38% | Potency [5] | Potency [6] | Potency [7] | Potency [8] | Potency [9] | Potency [10]

Cc1c(C2(c3cc(Br)c(O)c(Br)c3C)OS(=O)(=O)c3ccccc32)cc(Br)c(O)c1Br
active: Potency [10] 15 µM
inactive: Potency [1] | Potency [2] | Potency [3] | max response [4] -21.5% | Potency [5] | Potency [6] | Potency [7] | Potency [8] | Potency [9]

C/C(C=O)=C\c1ccccc1
inactive: Potency [1] | Potency [2] | Potency [3] | max response [4] 0.492% | Potency [5] | Potency [6] | Potency [7] | Potency [8] | Potency [9] | Potency [10]

CC(C)(C)S
inactive: Potency [1] | Potency [2] | Potency [3] | max response [4] -0.0448% | Potency [5] | Potency [6] | Potency [7] | Potency [8] | Potency [9] | Potency [10]
